# Assay outcomes (PubChem)
# An excerpt weighted towards active compounds, which were near 2.5% of everything screened.
# Apoferritin bind: binds horse apoferritin like a general anesthetic; P02791; apoferritin/1-aminoanthracene competitive binding, fluorescence; Potency, µM (titrated, usually from 77.5 µM), inactives show at the top dose activity change, negative = displacement, most hits filed as inhibitors; 350,000 tested, 0.074% active; AID 485281; also: potency is read from the fitted curve at half-maximal effect; % is scaled to controls: 0 for no effect and ±100 for the full control effect; nearly all actives have a fitted effect of over 20% in size
# Target sequence (P02791 2-175 limits assumed): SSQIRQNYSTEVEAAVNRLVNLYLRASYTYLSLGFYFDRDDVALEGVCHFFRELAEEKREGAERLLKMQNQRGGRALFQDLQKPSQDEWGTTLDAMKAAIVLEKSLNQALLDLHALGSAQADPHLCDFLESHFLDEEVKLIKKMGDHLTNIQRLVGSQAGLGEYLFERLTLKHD
#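 Concentration-response curves derived by four-parameter Hill fitting of normalized fluorescence, where compounds displaced 1-AMA from 10 uM horse apoferritin following a brief 10 min room-temperature incubation; propofol titration acted as positive control.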
# CCT chaperon mod: changes cytosolic chaperonin activity; purified chaperonin ATPase assay, HTRF ADP detection, 30 min; activity change, % (no concentration beside the values), hits read low; 360,000 tested, 0.3% active; AID 651819; in the data active = activity change below about -30%; also: % is scaled to controls: 0 for no effect and ±100 for the full control effect
#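 Nucleotide hydrolysis assay: TRiC at 20–40 nM final (set by batch activity) with 10 uM ATP, 30 min at 37 °C, in presence of 76 uM compound. Detection by competitive ADP HTRF, 30 min ambient.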
# TDP43 rescue: rescues yeast growth from TDP-43 toxicity; TDP-43 expressing yeast growth rescue, BacTiter-Glo, 24 h; Potency, µM (top dose mostly 46.1 µM), for the others: at the highest dose growth rescue (activation), actives largely listed as activators; 410,000 tested, 1.8% active; AID 652104; also: potency is read from the fitted curve at half-maximal effect; % of control where 0% means no effect; nearly all actives have a fitted effect of over 50% in size
#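 Galactose-induced TDP-43 yeast, OD600=0.02, compound pinned; 24 hr, 30 deg C; BacTiter-Glo luminescence for growth. Inhibitors of TDP-43 toxicity read as activators.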
# pAkt inh: Akt phosphorylation inhibition. Neuro2A IGF-stimulated pAkt S473 HTRF, 20 min; stronger effect = lower value. activity change, % for hits at 50 µM. 360,000 tested, 0.32% active. AID 651550; in the data active = activity change below about -80%; inconclusive = mostly about -51% to -80%; also: % is scaled to controls: 0 for no effect and ±100 for the full control effect
#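 Neuro2A cells in DMEM with 0.5% FBS, overnight at 37 deg C, given compound at single 50 µM final, then IGF (6 nM final) for 20 min at 37 deg C. Lysed; phospho-Akt Ser473 by HTRF after 24 h, 665/615 ratio.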
# aSyn rescue: inhibitors of alpha-synuclein toxicity in yeast; Potency, µM (titrated, usually from 46.1 µM), for inactives: at the top dose growth rescue (activation), hits mostly activators; AID 652106; 370,000 tested, 0.14% active; Yeast expressing alpha-synuclein, growth rescue, BacTiter-Glo, 24 h; also: potency is read from the fitted curve at half-maximal effect; % of control where 0% means no effect; nearly all actives have a fitted effect of over 65% in size
#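 Galactose-induced alpha-syn yeast (OD600=0.02, raffinose-pregrown) + pinned cpd, 24 hr, 30 deg C; growth by BacTiter-Glo luminescence. Growth restoration scores as activation.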
# Mito fusion act: inhibitors of mitochondrial division or activators of mitochondrial fusion | S. cerevisiae fusion-defective mutant growth rescue, CellTiterGlo 48 h | Potency, µM (highest dose often 46.1 µM), for the others: top-dose growth rescue (activation), hits mostly activators | 320,000 tested, 0.23% active | AID 485298; also: potency is read from the fitted curve at half-maximal effect; % of control where 0% means no effect; nearly all actives have a fitted effect of over 45% in size
#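 Yeast fusion mutant, YPEG (non-fermentable carbon), compound, 48 h at 37C non-permissive; CellTiterGlo added, 10 min RT, luminescence read. Rescued growth = division inhibition.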
# Active calls of the source: *; i = inactive; ? = inconclusive; . = not tested or not shown; [ ] = dose if it differs, or a comment. Unless noted, calls follow the shape of the dose curve; as a rule, active = well fitted curve in the direction sought with a large enough effect; inconclusive = small, poorly fitted or top-dose-only effect, or another doubt; inactive = no such curve, though single readings can be large; an effect the other way counts as inactive or inconclusive.
SMILES,Apoferritin bind,CCT chaperon mod,TDP43 rescue,pAkt inh,aSyn rescue,Mito fusion act
CC(=O)Nc1ccc(NC(=O)CSc2nnc(-c3cccs3)n2C)cc1,-1%,-3,0%,i,1%,1%
Clc1cccc(Cc2c(-c3ccco3)nc3c4ccccc4ccn23)c1,.,-1,?,i,15%,.
S=C1NC(c2cccs2)=CC(c2ccc(Br)cc2)N1 (stereo not drawn),-20%,-2,20µM*,i,-6%,?
CCOC(=O)c1ccc(NC(=O)c2nn(CC)cc2Br)cc1,-9%,0,14%,.,-18%,1%
O=C(COc1ccc2ccccc2c1)Nc1ccc(O)c(-c2nc3ccccc3o2)c1,.,.,.,.,-1%,.
COc1cc(NC(=O)COc2ccc(-n3ccnc3)cc2)cc(OC)c1,-3%,-1,3%,i,1%,3%
Cc1ccc(O)c(-c2cc(-c3ccccc3[N+](=O)[O-])[nH]n2)c1,?,-1,?,i,22µM*,19%
CCOC(=O)N/N=C/c1ccc(OCCSc2ccc(Cl)cc2)c(OCC)c1,24%,0,22%,i,9%,35µM*
COc1ccc(N(CCN2C(=O)c3ccccc3C2=O)C(=O)c2cccc([N+](=O)[O-])c2)cc1,-19%,2,11µM*,i,14%,1%
O=S(=O)(Nc1ccccn1)c1ccc(-n2cccn2)cc1,-4%,-82*,-2%,.,0%,-4%
Cc1c(C(=O)Nc2cccc(F)c2)cnn1-c1ccccc1,-17%,-4,10µM*,i,6%,2%
COc1ccc(C(=O)C[n+]2cccc3cc(Cl)ccc32)cc1,.,.,.,.,1%,.
Cc1ccc(-c2nnc(SCC(=O)NCCC(C)C)nc2-c2ccc(C)cc2)cc1,?,.,4%,.,.,.
CC1=CC(=C(c2ccc(N)cc2)c2ccc(N)cc2)C=CC1=N,.,.,.,.,-55%,.
CC(=O)/C(=C\N(C)C)Sc1ccc(Cl)cc1,6%,2,22µM*,i,?,-4%
Cc1nc(Cl)sc1C(=O)Nc1ccc(C(C)(C)C)cc1,?,0,11µM*,i,-12%,-5%
CC(C)N(Cc1nccn1C)C(=O)c1cc(COc2cccc(C(F)(F)F)c2)on1,-6%,-2,-1%,i,7%,-18%
O=C1c2ccccc2C(=O)N1CCc1c(-c2ccccc2)[nH]c2ccccc12,.,0,11µM*,i,10%,.
CCOC(=O)c1cc(C#N)c(Oc2ccccc2)nc1-c1ccccc1,-12%,-2,?,i,8%,13µM*
COC(=O)[C@@H]1CC[C@H](C)[C@@H](c2ccc(C)cc2)N1C(=O)c1ccc(/C=N\O[C@@H](C)CN2CCCc3nc(C)c(C)cc32)cc1,10%[15.3 µM],.,.,.,.,.
Cc1cccc(Nc2nc(N3CCOCC3)nc(N3CCOCC3)n2)c1,-15%,1,?,i,1%,-15%
O=c1c(S(=O)(=O)c2ccccc2)cn(Cc2ccc(F)cc2)c2cc(N3CCCC3)c(F)cc12,5%,.,11%,.,.,.
CCc1ccc(-c2nnn(CCC(=O)OC)n2)cc1,-12%,-4,16µM*,i,8%,-1%
Cc1nc2ccc(C(=O)OC(C)C(=O)c3c(C)[nH]c4ccccc34)cc2nc1C (stereo not drawn),.,.,.,.,-8%,.
O=C(Nc1ccccc1)c1ccc(-n2nncc2-c2ccccc2)cc1,.,.,.,.,8%,.
SMILES,Apoferritin bind,CCT chaperon mod,TDP43 rescue,pAkt inh,aSyn rescue,Mito fusion act
COc1ccc(O)c(-c2cc(-c3ccccc3[N+](=O)[O-])[nH]n2)c1,-5%,3,20%,i,3%,0%
CCN1C(=O)S/C(=C/c2cn(C)c3ccccc23)C1=O,-3%,3,7%,i,5%,1%
O=C(/C=C/c1cn(CC(O)CN2CCCCCC2)c2ccccc12)c1ccc(Br)cc1 (stereo not drawn),-7%,.,-6%,.,-34%,.
N/C(=N\OC(=O)c1ccc(F)cc1)c1ccc(Br)cc1,1%,0,3.2µM*,i,-12%,1%
COc1ccccc1N(C)S(=O)(=O)c1ccc(Cl)c(C(=O)Nc2cccc(C)n2)c1,.,1,4%,i,7%,25%
Cc1nc(N2CCCC2)c2c(C(=O)N3CCN(c4cccc(C)c4C)CC3)c(C)oc2n1,-16%,.,?,.,.,.
O=S1(=O)C=C(Sc2nnc(-c3ccccc3)o2)c2ccccc21,?,1,8.9µM*,i,-13%,-3%
Cc1cccc(NC(=O)Cc2ccc(-c3ccccc3)cc2)n1,?,-3,11µM*,i,-7%,1%
Cc1ccc(S(=O)(=O)Nc2cccc3cccnc23)c([N+](=O)[O-])c1,?,0,7.9µM*,i,18µM*,16%
O=C1C=C(c2ccc(-c3ccccc3)cc2)C[C@@H](c2ccc3c(c2)OCO3)C1,.,-1,12%,i,1%,-8%
COc1ccc(NC(=O)NCCCN2CCCC2=O)c(OC)c1,-11%,1,0.001µM*,.,.,1%
OC(c1ccccc1)c1nc(-c2ccccc2)cs1 (stereo not drawn),.,0,0%,i,5%,.
CC(=O)c1ccc(C(=O)N(Cc2cccnc2)c2nc3c(C)c(C)ccc3s2)cc1,?,.,22µM*,.,.,.
COc1ccc(NC(=O)/C(N=Nc2ccc(Cl)c(S(=O)(=O)Nc3ccc(Cl)cc3)c2)=C(\C)O)cc1,.,-48*,4%,i,5%,.
COc1cccc(-c2csc(N3CCN(C(=O)Nc4ccc(Cl)cc4)CC3)n2)c1,-2%,1,11µM*,i,-24%,9%
CN(C)c1ccc(NC(=O)CCSc2nc(-c3ccco3)cc(C(F)(F)F)n2)cc1,-16%,.,19%,.,.,.
COc1cccc(CNC(=O)c2cc3n(n2)CCCN(Cc2ccc(C)cc2)C3=O)c1OC,-7%,.,12%,.,.,.
Cc1cccc(/C(N)=N/OC(=O)N2c3ccccc3Sc3ccccc32)c1,-20%,0,?,i,-64%,-7%
Cc1nc(-c2ccccc2)sc1-c1ccn[nH]1,-11%,-1,14µM*,i,-20%,5%
CCCC(=O)NC(c1cccc([N+](=O)[O-])c1)c1ccc2cccnc2c1O (stereo not drawn),.,1,2%,i,-2%,.
COc1ccc(NC(=O)Cn2c(=O)oc3cc(S(=O)(=O)NCc4ccccc4)ccc32)c(OC)c1,1%,.,25%,.,.,.
COc1ccc(Cl)cc1-c1cc(C(=O)NCC2CCCCC2)[nH]n1,.,-1,?,i,-1%,.
O=C(c1ccco1)N1CCC(c2nc(-c3ccccc3Cl)no2)CC1,-11%,-1,?,i,1%,7%
COc1cccc(NC(=O)CN(C)C(=O)c2cc(C)oc2C)c1,.,-31*,9%,i,1%[1.84 µM],-3%
CC(=O)Nc1nnc(-c2ccc3c(c2)CCCC3)o1,-23%,-20,32µM*,i,-10%,-14%
CC(C)c1nnc2n1N=C(c1ccc(Cl)cc1)CS2,-8%,0,20µM*,i,0%,11%
